Hits are enriched below; roughly 2.7% of the tested compounds scored in any of these assays.
GLP1R inv ag: GLP-1 receptor (human) inverse agonism | 410,000 compounds, 1.6% hits | HEK293 GLP-1R CRE-luciferase, luminescence, 24 h; GLP-1R form is constitutively active | P43220 | Potency, µM (doses to about 38.3 µM), inactives show at the highest dose activity change, negative = inhibition, usual class: inhibitors; note: % is set by controls: 0 for no effect and ±100 for the full control effect; nearly all actives have a fitted effect of over 55% in size
Target sequence (P43220 whole entry, looked up): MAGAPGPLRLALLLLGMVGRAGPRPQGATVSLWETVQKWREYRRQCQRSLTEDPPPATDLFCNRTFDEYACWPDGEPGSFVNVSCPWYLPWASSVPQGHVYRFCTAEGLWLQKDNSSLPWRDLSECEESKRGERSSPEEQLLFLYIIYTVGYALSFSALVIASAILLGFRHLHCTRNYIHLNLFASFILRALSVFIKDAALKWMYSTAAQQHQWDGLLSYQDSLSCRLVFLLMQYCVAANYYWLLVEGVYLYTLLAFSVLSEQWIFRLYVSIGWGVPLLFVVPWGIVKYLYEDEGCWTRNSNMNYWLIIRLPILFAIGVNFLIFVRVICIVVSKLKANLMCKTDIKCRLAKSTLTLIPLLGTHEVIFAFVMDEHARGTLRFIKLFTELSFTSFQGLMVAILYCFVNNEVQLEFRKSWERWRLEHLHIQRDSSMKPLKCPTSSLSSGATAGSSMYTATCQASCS
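Inverse agonism was detected as reduced cAMP-driven luciferase luminescence after 24 h compound treatment. The cells were HEK293 clones expressing constitutively active human GLP-1R with the reporter. Reporter-only and GPR119 cell lines served as counterscreen controls.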
a7 integrin act: activators of alpha7 integrin expression for muscular dystrophy; 350,000 compounds, 0.064% hits; AID 624291; alpha7betagal myoblasts, beta-gal FDG fluorescence, 48 h; Potency, µM (top dose mostly 38.3 µM), without a hit: at the highest dose activation, hits mostly activators;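 note: 100% = response of the positive control SU9516; nearly all actives have a fitted effect of over 60% in size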
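alpha7betagal+/- myoblasts (passage 13, 250/well) treated 48 h at 37C with compounds at 1:260 dilution of DMSO stock. Lysed, then beta-galactosidase activity read as FDG fluorescence (ex 480/em 540) after 30 min, with pre-read for autofluorescence.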
BRCA1 expr up: increases BRCA1 expression; 380,000 compounds, 1.1% hits; Potency, µM (series often up to 46.1 µM), for the others: at the top dose activation, hits mostly activators; AID 624202; MCF7-BRCA1-FFLuc reporter, luminescence, 48 h; response scale: scaled: vehicle 0%, 10 µM genistein 100%; note: nearly all actives have a fitted effect of over 80% in size
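Quantitative HTS in MCF7 cells stably reporting BRCA1 expression via firefly luciferase. Compound treatment lasts 48 h at 37 °C in phenol-red free MEM. Activation is expressed relative to genistein at 10 microM and DMSO.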
HEK293 tox: cytotoxicity counter-screen for GLP-1 receptor inverse agonists; HEK293 cAMP-luciferase reporter cells, luminescence, 24 h; AID 624418; Potency, µM (titrated, usually from 38.3 µM), inactives show top-dose activity change, negative = inhibition, usual class: inhibitors; 410,000 compounds, 0.13% hits;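 note: loss of luciferase light is scored as toxicity; % is set by controls: 0 for no effect and ±100 for the full control effect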
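1536-well qHTS counterscreen of the MLSMR; 200 cells/uL, 12 h pre-incubation, 23 nL cpd, 24 h at 37 deg C 5% CO2, luciferase detection reagent, 12 min RT, luminescence. Inhibition = undesired.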
GLP1R ag: GLP-1 receptor (human) agonism | P43220 | HEK293 GLP-1R CRE-luciferase, luminescence, 4-6 h; cells express a hypersensitive GLP-1R form | Potency, µM (top dose mostly 45.6 µM), for the others: at the highest dose activation, actives largely listed as activators | 380,000 compounds, 0.007% hits; note: % of control where 0% means no effect
Numbers without * were called inactive; ? = inconclusive; . = no result given; [ ] = another dose, or the depositor's remark. Calls come from the whole dose curve; as a rule, active = well fitted curve in the direction sought with a large enough effect; inconclusive = small, poorly fitted or top-dose-only effect, or another doubt; inactive = no such curve, though single readings can be large; an effect the other way counts as inactive or inconclusive. Potency is the fitted concentration of half-maximal effect.

SMILES	GLP1R inv ag	a7 integrin act	BRCA1 expr up	HEK293 tox	GLP1R ag
CCOc1ccccc1N(C)C(=O)NCc1noc2ccccc12	1%	.	.	-4%	.
COc1cccc2c1C(=O)/C(=C\c1ccc(N(C)C)cc1)C2	.	.	-18%	.	.
O=C(Cn1nnc2ccccc21)Nc1ccc([N+](=O)[O-])cc1	1%	2%	11%	-6%	15%
Cc1cccc(CNC(=O)c2ccc(C)c(-n3c(C)nc4cccnc43)c2)c1	1%	.	.	0%	.
COc1ccccc1N1CCN(C(=O)c2cn(C)c3ccc(S(=O)(=O)N(C)C4CCCCC4)cc3c2=O)CC1	-1%	.	.	-3%	.
CCOC(=O)C1=C(NC(=S)NC(=O)c2ccccc2)c2ccccc2CC1C(C)C (stereo not given)	3.2µM*	-43%	-25%	?	5%
Cc1ccc(/C=C/C(O)=C2/C(=O)N(C)C3(C)CC2c2ccccc2O3)cc1 (stereo not given)	2.2µM*	-47%	-95%	1%	-6%
CC(=O)c1cccc(Nc2ncnc3c2cnn3C)c1	20%	.	.	3%	.
OCCCn1c(CCCNc2nc(-c3cccc(Br)c3)cs2)nc2cc(Cl)c(N3CCCCC3)cc21	10µM*	-16%	-40%	3%	-10%
COc1ccc(NC(=O)/C(C#N)=C\c2ccc(-c3cccc(C(=O)O)c3C)o2)cc1	29%	20%	82%	?	-3%
Cc1cccc(C(=O)Nc2nnc(S(=O)(=O)N(C)c3ccccc3C)s2)c1	?	.	.	-26%	.
COc1ccc(CC(=O)N2CC3(C)CC2CC(C)(C)C3)cc1 (stereo not given)	11µM*	-6%	1%	-12%	1%
Cc1ccc(NC(c2ccc(Cl)cc2)c2nnc(-c3cccc(F)c3)o2)cc1C (stereo not given)	7%	.	.	-2%	.
Oc1ccc(Cl)cc1CNc1cnc2ccccc2c1	10µM*	0%	38%	-6%	2%
C[n+]1ccnc2ccccc21	.	.	-13%	.	.
COc1ccc(C(CNC(=O)c2ccc(OCc3ccccc3)cc2)N2CCOCC2)cc1 (stereo not given)	?	14%	-12%	-10%	3%
O=C(NCCc1ccccc1)c1cccc(NC(=O)C2CCCC2)c1	-21%	-8%	10µM*	-10%	-3%
CC(C)(C)c1ccc(-c2nnc(NC(=O)c3ccccc3)s2)cc1	?	-9%	3.2µM*	1%	-1%
C[C@@H]1Cc2c(O)c(O)cc(O)c2C(=O)O1	5%	-5%	9%	3%	-3%
Cc1cc(-c2ccccc2)nc(N2CCC(C(=O)NC(C)C)CC2)n1	0%	16%	2µM*	1%	-12%
CCOC(=O)C1CCN(C(=O)c2cc3c(C)cc(C)cc3[nH]2)CC1	25%	-8%	10%	-3%	-2%
CCOc1ccc(C(=O)CCC(=O)Nc2ccc(C)c(S(=O)(=O)N3CCCCC3)c2)cc1	?	-14%	-51%	8%	10%
COc1ccccc1NC(=O)C(=O)NCCc1csc(-c2cccc(F)c2)n1	2%	.	.	26%	.
CCCS(=O)(=O)N1CC(=O)N(c2ccc(Cl)cc2C)C(C)(C(=O)NC2CCCC2)C1 (stereo not given)	16%	.	.	3%	.
CC(C)(C)c1ccc(OCCNC(=S)Nc2ccccc2)cc1	10µM*	8%	-40%	5.6µM*	9%
SMILES	GLP1R inv ag	a7 integrin act	BRCA1 expr up	HEK293 tox	GLP1R ag
CCOc1ccc(-c2c(C)nn3c(C)c(C(=O)NCCc4ccccc4)cnc23)cc1OCC	11%	.	.	-1%	.
COc1cc2c(cc1OC)C(COc1ccccc1OC)N(C(=O)c1ccccc1OC)CC2 (stereo not given)	4%	.	-4%	2%	12%
C/C(=N\Nc1nc2ccccc2[nH]1)c1ccc2c(c1)OCO2	?	?	-41%	?	9%
CC1(C)CC(=O)C2=C(C1)NC(Nc1nc3ccccc3o1)=NC2c1cccc(F)c1 (stereo not given)	.	.	16%	.	.
CCOc1ccc(C(=O)Nc2ccc3nc(N(CC)CC)cc(C)c3c2)cc1	?	.	-26%	-9%	1%
Cn1c(=N)n(CC(=O)c2ccc(Cl)c(Cl)c2)c2ccccc21	7.1µM*	0%	-50%	13%	-8%
O=C(CCc1nnc(CCCc2ccccc2)o1)NCCc1ccccc1	-19%	-8%	4%	-1%	-1%
CCOC(=O)C(=O)N(Nc1ccc(C)cc1)c1ccc(C)cc1	?	2%	11µM*	-1%	33%
Cc1ccc(Cn2ccc(NC(=O)c3noc4c3CCCC4)n2)cc1	6%	19%	5.6µM*	-13%	-15%
COCCNC(=S)N/N=C(\C)c1cccc(OC)c1	4µM*	24%	-19%	?	6%
C=CCn1c(CCc2cc(C(C)(C)C)c(O)c(C(C)(C)C)c2)n[nH]c1=S	?	-14%	-23%	11µM*	7%
O=C(NC(=S)Nc1ccccc1[N+](=O)[O-])c1ccccc1Cl	-19%	-22%	13µM*	?	16%
N=c1c2c(ncn1Cc1ccco1)Oc1c(ccc3ccccc13)C2c1ccccc1 (stereo not given)	4µM*	-31%	-103%	?	18%
CCCOc1ccc(-c2cccc(NS(=O)(=O)c3cccs3)c2)nn1	-3%	.	.	3%	.
CC(C)N(C(C)C)S(=O)(=O)c1ccc(N2CCc3ccccc3C2)nc1	7.9µM*	-3%	45%	0%	18%
COC(=O)c1ccc(NC(=O)c2cccc(OC)c2)cc1	1%	25%	2.5µM*	-13%	0%
O=C(NCc1ccccn1)c1ccc(Cl)cc1Cl	44%	16%	8%	2%	-10%
CN1CCN(c2ccc(-c3cccc(NC(=O)COc4ccc(Cl)cc4)c3)nn2)CC1	?	6%	?	?	-16%
COc1ccc(-n2nc(C(=O)Nc3cc(C)ccn3)c3c4ccccc4n(C)c3c2=O)cc1	4%	.	.	7%	.
CCn1cc(C(=O)NCCN(CC(C)C)CC(C)C)c(=O)c2cc(S(=O)(=O)N3CCOCC3)ccc21	7.9µM*	9%	2%	-18%	9%
Cc1nc2ccccc2c(=O)n1/N=C/c1ccccc1Cl	47%	0%	10µM*	19%	16%
O=C1[C@H]2[C@@H](c3ccc(C(F)(F)F)cc3)N[C@]3(CCCN(Cc4ccccc4)C3=O)[C@H]2C(=O)N1Cc1ccccc1	11µM*	11%	-22%	0%	-6%
C/C(CCc1oc2ccc(Br)cc2c1-c1ccc(C)o1)=N/O	10µM*	18%	-43%	8%	2%
Cc1cc(C)n(CCCN2CCC(C(=O)Nc3cccc(-c4cccc(F)c4)c3)CC2)n1	7.1µM*	-5%	-48%	?	-8%
